A selection: hits, their analogues and other compounds. The true share with any hit is near 7%.
AHR activator = activators of human aryl hydrocarbon receptor | AHR-responsive luciferase reporter cells, luminescence | activation, % at 5 µM | 320,000 compounds, 2.5% hits | AID 2796; in the data active = activation above about 47%
ADAM10 inh = inhibitors of human ADAM10 | O14672 | recombinant ADAM10, EDANS/DABCYL FRET peptide cleavage, 3 h | inhibition, % at 7 µM | 370,000 compounds, 0.62% hits | AID 720582;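 active = inhibition above a per-campaign cutoff equal to the mean of compounds falling between control-based bounds plus 3 SD, cut at about 20% in these data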
proKLK7 act = proKLK7 (human) activation, primary screen. activation, % at 7 µM. P49862. AID 652039. 370,000 compounds, 0.9% hits. purified proKLK7, EDANS-DABCYL substrate fluorescence; 100% is mature enzyme control, 0% vehicle;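 active = activation above the mean of all tested compounds plus 3 SD, computed per campaign excluding outliers beyond control limits, cut at about 13% in these data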
Target sequence (P49862 whole entry, looked up): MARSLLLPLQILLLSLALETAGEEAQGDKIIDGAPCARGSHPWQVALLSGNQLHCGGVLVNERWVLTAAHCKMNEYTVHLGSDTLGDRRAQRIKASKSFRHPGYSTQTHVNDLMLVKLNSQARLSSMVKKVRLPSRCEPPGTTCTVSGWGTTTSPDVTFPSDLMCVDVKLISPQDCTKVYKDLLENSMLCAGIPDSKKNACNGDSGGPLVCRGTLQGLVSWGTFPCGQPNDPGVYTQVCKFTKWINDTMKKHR
GRIN3A LBD mod = modulators (binders) of human NR3A ligand-binding domain; NR3A LBD differential scanning fluorimetry, Tm shift; 0% = protein alone, 100% = glycine-bound protein; Tm shift relative to glycine control, % at 25 µM; 340,000 compounds, 2.5% hits;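 active = melting temperature shift of at least 10% of the positive control shift, at one fixed dose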
rCAG binder = molecules binding r(CAG) RNA repeats; r(CAG) RNA repeat, TO-PRO-1 dye displacement fluorescence; inhibition, % at 3 µM; 370,000 compounds, 1.3% hits;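 active = inhibition above the plate cutoff, the mean of all test compounds on that plate plus 3 SD, cut at about 35% in these data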;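 note: higher means more dye released from RNA so lower well fluorescence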
ADAM17 inh = ADAM17 inhibition, QFRET primary screen. 370,000 compounds, 0.83% hits. inhibition, % at 6.95 µM. recombinant ADAM17, EDANS/DABCYL FRET peptide cleavage. AID 720648. P78536;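 active = inhibition above the mean of compounds lying between control limits plus 3 SD, set per campaign, cut at about 8.5% in these data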
Numbers stand for hits; n = inactive; x = no result shown.

SMILES | AHR activator | ADAM10 inh | proKLK7 act | GRIN3A LBD mod | rCAG binder | ADAM17 inh
Fc1cccc(Cn2ccc3ccc(-c4ccc5ccn(Cc6cccc(F)c6)c5c4)cc32)c1 | x | n | n | x | n | n
c1ccc2c(c1)[nH]c1c3ccccc3sc21 | n | n | n | 23.6 | n | n
CN(C)C(=O)c1cccc(-c2ccc3nncn3c2)c1 | x | n | n | x | n | n
O=C(Nc1ccc(F)cc1)OCc1cn(Cc2ccccc2Cl)nn1 | x | n | n | x | n | n
Cc1cc(C)n(C(=O)CNc2cccc(Cl)c2C)n1 | n | n | n | 10 | n | n
Oc1ccc(/C=N/NC(=S)Nc2cccnc2)cc1O | 79 | n | n | n | n | n
CC(C)CC1NC(=O)N(CC(=O)Nc2ccc(-c3ccccc3)cc2)C1=O (configuration not stated) | n | n | n | 13 | n | n
Cc1ccc(S(=O)(=O)N(CC(=O)NC2CCC(C)CC2)c2cc(C)cc(C)c2)cc1 (configuration not stated) | x | n | n | x | n | n
Cc1ccc(NS(=O)(=O)c2ccc(C(=O)NCc3ccccn3)cc2)cc1 | n | n | n | 14.0 | n | n
CNC(=S)N(CCc1c(C)[nH]c2ccc(C)cc12)Cc1ccco1 | 55 | n | n | n | n | n
CCN=C1NC(CCc2ccccc2)C(C(=O)OC)=C(C)N1Cc1ccccc1C(F)(F)F (configuration not stated) | x | n | n | x | n | n
CC(C)(C)c1ccc(C(=O)NCC(=O)OCC(=O)Nc2nc(-c3ccc(F)cc3)cs2)cc1 | n | n | n | 10 | n | n
O=C1CCCN1c1ccc(S(=O)(=O)NCCOc2ccccc2)cc1 | n | n | n | n | n | n
O=C(Cc1nnc(NC(=O)Nc2ccccc2)s1)Nc1ccccc1 | n | n | n | 12.4 | n | n
O=C(Nc1ccc2nc(-c3ccco3)[nH]c2c1)c1ccco1 | n | n | n | n | n | n
CCOc1ccccc1-c1nc2c(s1)CCc1onc(-c3ccc(OC)cc3)c1-2 | n | n | n | 17 | n | n
NC1=[N+](Cc2ccccc2)C[C@H]2C(=C3CCCC[C@H]3n3c(=O)n(-c4ccccc4)c(=O)n32)N1 | x | n | n | x | n | n
Cc1cc(OCCN2CCOCC2)ccc1C(C)C | n | n | n | n | n | n
FC(F)(F)c1cnc(NNC(=S)Nc2ccc(Cl)cc2)c(Cl)c1 | n | n | n | 18 | n | n
COc1cccc2sc(Nc3nc(-c4cc5ccccc5oc4=O)cs3)nc12 | n | n | n | 20 | n | n
CS(=O)(=O)N[C@@H]1C[C@@H]2O[C@@H](CO)CC[C@@H]2O[C@@H]1CCc1ccc(-c2ccccc2F)cc1 | x | n | n | x | n | n
O=C(C1CCCN1S(=O)(=O)c1cccc2ccccc12)N1CCN(c2ccccc2)CC1 (configuration not stated) | x | n | n | x | n | n
O=C(Nc1cc(C(F)(F)F)ccc1Cl)C(NCc1ccccc1)c1ccccc1 (configuration not stated) | n | n | n | 18 | n | n
CC(C)c1cn(CC[C@@H]2CC[C@@H](NC(=O)C3CCCCC3)[C@@H](CO)O2)nn1 | x | n | n | x | n | n
C=CCn1c(SCC(=O)NCCc2ccccc2)nc2c([nH]c3ccccc32)c1=O | 60.1 | n | n | n | n | n
SMILES | AHR activator | ADAM10 inh | proKLK7 act | GRIN3A LBD mod | rCAG binder | ADAM17 inh
COc1ccc(C)cc1NC(=O)COC(=O)c1ccc2ccccc2n1 | n | n | n | n | n | n
CC(C)(C)c1cc(C(=O)N/N=C/c2ccc(-c3ccccc3[N+](=O)[O-])o2)n[nH]1 | 50 | n | n | n | n | n
O=C(O[C@H]1CC[C@@]23CCCN2C(=O)CCC[C@H]3C1)N1CCCC1 | x | n | x | x | x | n
CS(=O)(=O)c1ccc(Cl)c(NC(=O)CSc2n[nH]c(-c3cccs3)n2)c1 | n | n | n | n | n | n
Cc1cccc(C(=O)Oc2ccc(/C=N/NC(=O)c3ccncc3)cc2)c1 | n | n | n | n | n | n
COc1cc(/C=N/NC(=S)NCc2ccco2)cc(OC)c1OC | n | n | n | 58 | n | n
COc1ccccc1NC(=O)c1ccccc1C(=O)O | n | n | n | n | n | n
O=C(Nc1cccc([N+](=O)[O-])c1)c1ccc2ccccc2c1O | n | n | n | 26 | n | n
CCCCn1c(SCC(=O)Nc2ccc(NC(C)=O)cc2)nc2ccccc2c1=O | n | n | n | 32.5 | n | n
CCOc1ccc2nc(NC(=O)Cc3cccs3)sc2c1 | n | x | x | n | x | x
CCOC(=O)c1cc(-c2ccccc2)nc2c(O)cccc12 | x | n | n | n | n | n
O=C(Nc1ccccc1)c1nc[nH]c1C(=O)NCCCCNC(=O)c1[nH]cnc1C(=O)Nc1ccccc1 | n | n | n | n | n | n
O=C(C1CCN(c2cncnc2)CC1)N1CCCC1 | x | n | n | x | n | n
COc1ccc(N/N=C(/C)c2cnnc(-c3ccccc3)n2)cc1 | n | n | n | 13.2 | n | n
C[C@H](O)[C@@H]1C(=O)N2CCc3c([nH]c4c(-c5ccc6c(c5)OCO6)cccc34)[C@@H]2C[C@@H]1N(C)C(=O)c1ccccc1F | x | n | n | x | n | n
CCOC(=O)N/N=C/c1cn(Cc2ccc(Cl)cc2)c2ccccc12 | n | n | n | n | n | n
CC(=O)c1cccc(NC(=O)/C=C/c2ccc(S(=O)(=O)N3CCOCC3)cc2)c1 | n | n | n | n | n | n
O=C(NNc1nc2ccccc2s1)Nc1ccc(F)cc1 | 75 | n | n | n | n | n
O=C(c1sccc1Cl)N1CCC(n2nnc3ncccc32)CC1 | x | n | n | x | n | n
COCCCNc1nc2c(-c3cccc(C)c3)nnn2c2ccccc12 | 49 | n | n | n | n | n
COCC(=O)N1CCC(C(=O)NCC2COc3ccccc3O2)CC1 (configuration not stated) | x | n | n | x | n | n
O=c1[nH]c(C2CCN(S(=O)(=O)Cc3ccccc3)CC2)nc2c1nnn2Cc1ccccc1 | n | n | n | n | n | n
Nc1nonc1-n1nnc(C(=O)N/N=C/c2cccs2)c1CSc1ccccc1 | n | n | n | 37 | n | n
O=C(Cc1c[nH]c2ccccc12)Nc1ccc(Nc2cccnc2)c(-c2ccc(Cl)c(Cl)c2)c1 | x | n | n | x | n | n
CC1CCN(C2=C(NS(=O)(=O)c3ccccc3)C(=O)c3ccccc3C2=O)CC1 | n | n | n | n | n | n

Assay outcomes (PubChem)
